Laboratory results as given in PubChem BioAssay.
Active and inactive are the calls of the source.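 Rule for the calls, unless noted: active = fluorescence slope after compound addition differing from the mean of all screened samples at 99.7% confidence, in either direction; inactive = the rest.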 Where a SMILES comes first, the peptide text is derived from it. The star is where a group is joined. Boc = CC(C)(C)OC(=O)*

Legend:
[1] = inhibitors of TNFa-induced NFkB p65 translocation, primary screen, imaging, HUVEC, MLSMR starter and 10KST1 sets (AID 438;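 active = inhibition above 20% together with a positive visual image hit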;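 note: compound added about 3h40 before a 20 min TNFalpha stimulation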;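 for inhibition: signal is the nuclear over cytoplasmic p65 intensity ratio per well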); settings: HUVEC TNFa-induced p65 nuclear translocation; cell count: measured here: nuclei count (cytotoxicity indicator), at 2.08 µM; inhibition: at 2 µM, stronger effect = higher value, 0% TNFa-plus-vehicle, 100% no-TNFa wells
[2] = inhibitors of mutant huntingtin aggregation, primary screen, imaging, exon1htt(103Q)mCFP cells, high-content imaging (AID 483;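 active = visual image review flags a hit and inhibition of aggregation exceeds 20%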;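 note: compound exposure lasted 3 days before fixation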;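 for nuclei count: percent of the per-plate median nuclei count of sample wells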); settings: exon1htt(103Q)mCFP cell line, aggregate imaging, at 2 µM; inhibition of aggregation: stronger effect = higher value; nuclei count: measured here: cell count, toxicity
[3] = inhibitors of E-selectin induction by TNFa, primary screen, imaging, HUVEC, immunofluorescence, MLSMR starter and 10KST1 sets (AID 487;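 active = visually confirmed hit in the image check and inhibition above 20%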;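 for inhibition: signal is fraction of cell area covered by stained E-selectin grains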;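 for nuclei count: 100% = median nuclei count of all wells on the same plate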); settings: HUVEC TNFalpha-induced E-selectin immunofluorescence imaging, at 2 µM; inhibition: stronger effect = higher value; nuclei count: measured here: cell number, toxicity
[4] = biological target: Voltage-gated potassium channel subunit beta-2 (Rattus norvegicus) (UniProt P62483); experiment: KvBeta enzyme negative modulators, primary screen, biochemical, NADPH fluorescence (AID 622;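 active = fluorescence slope higher than the sample average by over 3 SD, cut at about -0.22 in these data, passing the limit was not always enough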;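 note: slope of raw intensity against log time taken from 70 to 1610 s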); settings: recombinant KvBeta, 4-cyanobenzaldehyde reduction, at 10 µM, stronger effect = higher value
Sequence of Voltage-gated potassium channel subunit beta-2 (Rattus norvegicus) (P62483 whole entry, looked up): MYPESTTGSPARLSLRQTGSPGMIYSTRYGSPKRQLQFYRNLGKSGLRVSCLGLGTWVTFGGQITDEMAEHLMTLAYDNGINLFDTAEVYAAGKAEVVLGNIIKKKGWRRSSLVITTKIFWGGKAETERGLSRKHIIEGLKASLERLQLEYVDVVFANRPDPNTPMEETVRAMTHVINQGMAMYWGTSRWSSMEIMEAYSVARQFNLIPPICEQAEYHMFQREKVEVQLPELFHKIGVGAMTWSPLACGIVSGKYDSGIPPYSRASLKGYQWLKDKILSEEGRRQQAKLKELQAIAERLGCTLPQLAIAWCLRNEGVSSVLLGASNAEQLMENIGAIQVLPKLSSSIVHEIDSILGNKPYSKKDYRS

[5] = biological target: Voltage-gated potassium channel subunit beta-2 (Rattus norvegicus) (UniProt P62483); experiment: KvBeta positive modulators, primary screen, biochemical, NADPH fluorescence (AID 623;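 active = NADPH fluorescence slope more negative than the mean of all samples by about 3 SD, 99.7% confidence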;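 note: fluorescence intensity change per second fitted from 20 to 320 s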); settings: Recombinant KvBeta, NADPH fluorescence decrease slope, 10 min; at 10 µM; stronger effect = lower value
[6] = biological target: Alpha-2C adrenergic receptor (Homo sapiens) (UniProt P18825); experiment: modulators of alpha2C/GIRK thallium flux, primary screen, cell-based, HEK293 alpha2C/GIRK1/2 (AID 624); settings: thallium flux BTC fluorescence, at 10 µM, actives lie on both sides;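 note: slope of fluorescence ratio to pre-addition baseline per second over 15 to 24 s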
Sequence of Alpha-2C adrenergic receptor (Homo sapiens) (P18825 whole entry, looked up): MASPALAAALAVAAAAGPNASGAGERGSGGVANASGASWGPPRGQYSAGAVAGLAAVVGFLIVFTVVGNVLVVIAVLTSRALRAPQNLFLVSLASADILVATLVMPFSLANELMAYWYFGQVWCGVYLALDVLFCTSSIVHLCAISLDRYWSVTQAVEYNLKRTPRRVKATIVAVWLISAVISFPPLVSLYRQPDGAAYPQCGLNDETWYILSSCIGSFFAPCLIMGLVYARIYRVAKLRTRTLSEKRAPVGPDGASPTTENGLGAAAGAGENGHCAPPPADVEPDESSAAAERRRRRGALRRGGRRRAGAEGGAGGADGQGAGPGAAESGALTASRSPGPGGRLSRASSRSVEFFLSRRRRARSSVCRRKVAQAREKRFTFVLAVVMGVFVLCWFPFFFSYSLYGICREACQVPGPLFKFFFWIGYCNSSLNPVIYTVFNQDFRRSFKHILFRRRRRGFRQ

[7] = inhibitors of Sendai virus-induced IRF3 signaling, primary screen, TLR/RLR signaling modifier project, cell-based, Sendai virus stimulus, luciferase, 10K MLSCN set (AID 602276;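 active = inhibition at or above 50% at 10 µM; inactive = inhibition below 50%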;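 note: firefly luciferase from ISG56 promoter only with Renilla not read in this screen; 0% = Sendai virus plus DMSO and 100% = medium plus DMSO without virus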); settings: HEK293 RL24 IRF3 luciferase reporter, at 10 µM, stronger effect = higher value
[8] = inhibitors of poly I:C-induced TLR3 signaling, primary screen, cell-based, poly I:C stimulus, luciferase, 10K MLSCN set (AID 602277;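 active = inhibition of the reporter signal at or above 50%; inactive = inhibition below 50%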); settings: HEK293-TLR3 RL24 IRF3 luciferase reporter, at 10 µM, stronger effect = higher value

Row | Compound | cell count [1] | inhibition [1] | inhibition of aggregation [2] | nuclei count [2] | inhibition [3] | nuclei count [3] | fluorescence slope [4] | NADPH fluorescence slope [5] | slope [6] | inhibition [7] | inhibition [8]
1 | CCC1SC2=NC(C)=C(C(=O)OC)C(c3ccc(C)cc3)N2C1=O (centres undefined) | 562 | -11.1% (inactive) | -9.6% (inactive) | 111% | -57.6% (inactive) | 103% | -0.591 (inactive) | -6.5e-05 (inactive) | 0.0061 (inactive) | -10.4% (inactive) | -17.2% (inactive)
2 | Cc1cc(=O)oc2c1ccc1oc(/C(=N/O)c3ccccc3)c(C)c12 | 456 | -19% (inactive) | 34.1% (inactive) | 77.6% | 1.5% (inactive) | 110% | -0.357 (inactive) | -3.7e-05 (inactive) | 0.00542 (inactive) | 7.72% (inactive) | 13.6% (inactive)
3 | Cc1cc(C(=O)Nc2nc3c(s2)CCCC3)cs1 | 347 | 7.6% (inactive) | -12.3% (inactive) | 111% | -6.3% (inactive) | 107% | -0.532 (inactive) | 1.1e-05 (inactive) | 0.00523 (inactive) | -47% (inactive) | -131% (inactive)
4 | CN1CCN(CC(=O)N2c3ccccc3C(C)(c3ccccc3)CC2(C)C)CC1 (centres undefined) | 352 | 2.9% (inactive) | -16.5% (inactive) | 74.1% | -183% (inactive) | 146% | -0.353 (inactive) | -6.8e-07 (inactive) | 0.00483 (inactive) | 35.9% (inactive) | 26.8% (inactive)
5 | CCCCP(=O)(CCCC)c1ccccc1C(=O)O | 404 | -2.2% (inactive) | 12.2% (inactive) | 81.7% | -21.2% (inactive) | 87.7% | -0.421 (inactive) | -9.2e-05 (inactive) | 0.00521 (inactive) | 6.88% (inactive) | 21.9% (inactive)
6 | C=CCSC1=C(C#N)C(c2ccccc2C)CC(=O)N1 (centres undefined) | 556 | 2.1% (inactive) | -12.2% (inactive) | 94% | -48.8% (inactive) | 174% | -0.601 (inactive) | -1.1e-05 (inactive) | 0.00492 (inactive) | -5.91% (inactive) | -13.9% (inactive)
7 | COc1ccc(C(NC(=O)C(C)(C)C)NC(=O)C(C)(C)C)cc1 | 364 | 3% (inactive) | 0.4% (inactive) | 106% | -52.8% (inactive) | 102% | -0.618 (inactive) | -1e-05 (inactive) | 0.00914 (inactive) | 4.79% (inactive) | 9.47% (inactive)
8 | O=C(CN1CCC(O)(c2ccc3c(c2)OCO3)CC1)OC1CCCCC1 | 459 | -3.6% (inactive) | 28.4% (inactive) | 67.8% | -55.1% (inactive) | 99.5% | -0.313 (inactive) | -4.7e-05 (inactive) | 0.00487 (inactive) | 8.26% (inactive) | 15.6% (inactive)
9 | CS(=O)(=O)c1ccc2nc(NC(=O)c3cccs3)sc2c1 | 351 | -2.9% (inactive) | 4.4% (inactive) | 105% | 3.9% (inactive) | 104% | -0.487 (inactive) | -5.8e-05 (inactive) | 0.00673 (inactive) | -10.7% (inactive) | -21.1% (inactive)
10 | Cn1c2ccc(F)cc2c2ncn(CCN3CCOCC3)c(=O)c21 | 719 | -8.9% (inactive) | -7.4% (inactive) | 81.6% | -39.1% (inactive) | 109% | -0.424 (inactive) | -1.5e-05 (inactive) | 0.00608 (inactive) | -47.2% (inactive) | 99.1% (active)
11 | CC(NC(=O)OC(C)(C)C)C(=O)N1CCCC1C(=O)NC(Cc1ccccc1)C(N)=O (stereo not drawn) (Boc-Ala-Pro-Phe-NH2; configuration not given here) | 220 | 9.7% (inactive) | -15.1% (inactive) | 85.5% | -30.7% (inactive) | 93.1% | -0.498 (inactive) | -3.8e-06 (inactive) | 0.00536 (inactive) | 19.8% (inactive) | 22.4% (inactive)
12 | CCOc1cc(CN2CCN(C(=O)c3ccco3)CC2)ccc1OC | 403 | -3% (inactive) | 8.5% (inactive) | 88.9% | 44.9% (inactive) | 104% | -0.33 (inactive) | -1.5e-05 (inactive) | 0.00559 (inactive) | 11.7% (inactive) | 21.2% (inactive)
13 | CS(=O)(=O)N(Cc1nc2sc3c(c2c(=O)[nH]1)CCCC3)C1CCCCC1 | 352 | 0.8% (inactive) | -9.4% (inactive) | 106% | -6.2% (inactive) | 110% | -0.612 (inactive) | -4.9e-05 (inactive) | 0.00352 (inactive) | 4.56% (inactive) | 14.4% (inactive)
14 | CCC(C)(C)n1nnnc1C(c1cc2cc(C)ccc2[nH]c1=O)N1CCCC1 (centres undefined) | 353 | 4.2% (inactive) | -27.7% (inactive) | 103% | -273% (inactive) | 110% | -0.43 (inactive) | 2.7e-05 (inactive) | 0.00689 (inactive) | 13.6% (inactive) | 28.7% (inactive)
